# BH1578 lux ind = inducers of Vibrio cholerae quorum light production without autoinducers. AID 588436. 350,000 tested, 0.16% active. V. cholerae BH1578 lux reporter, luminescence, 6 h. activation, % at 18.7 µM; in the data active = activation mostly above about 9.7%, no sharp cut-off
# PrPC TRFRET = cell surface PrPC inhibition, primary TR-FRET screen | P04156 | TR-FRET read-out | inhibition, % at 13.8 µM | 370,000 tested, 0.43% active | AID 720596; in the data active = inhibition above about 24%; note: 0% = median of the test wells and 100% = reference compound wells
# SSB-PriA inh = inhibitors of Klebsiella pneumoniae PriA binding to SSB C-terminal tail; 430,000 tested, 0.6% active; inhibition, % at 33 µM; AlphaScreen SSBct-PriA binding, biotinylated peptide; in the data active = inhibition mostly above about 37%, no sharp cut-off; inactive = mostly below about 20%;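 note: plate controls were negative control peptide for no effect and reference peptide for full effect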
# PrP 5UTR inh = inhibition of PrP 5' UTR reporter expression; inhibition, % (concentration not given with the values); AID 488862; cell-based PrP 5' UTR mRNA reporter, plate reader; 340,000 tested, 0.35% active; in the data active = inhibition above about 52%; note: 0 = median of the neutral control wells
# FadD28 FP inh = blocks FadD28 binding to the bisubstrate probe | fluorescence polarization | inhibition, % at 12.5 µM | 360,000 tested, 0.22% active | AID 588549; in the data active = inhibition above about 8.5%, passing the limit was not always enough
# PrPC TRFRET cf = confirmation of inhibitors of cell surface human prion protein; AID 743200; inhibition, % at 13.8 µM; cell surface PrPC level, TR-FRET; shares compounds with PrPC TRFRET; 1,500 tested, 65% active; in the data active = inhibition above about 25%
# LD9 tox = kills or reduces viability of LD9 cells in PrPc counter-screen. shares compounds with PrPC TRFRET. inhibition, % at 13.8 µM. 1,500 tested, 29% active. LD9 cells cytotoxicity, luminescence viability. AID 743201; in the data active = inhibition above about 9.5%
# An asterisk follows results filed as active; i = inactive; x = no result shown; ! = not active in a repeat. A selection: hits, their analogues and other compounds. The true share with any hit is near 1.4%.
SMILES,BH1578 lux ind,PrPC TRFRET,SSB-PriA inh,PrP 5UTR inh,FadD28 FP inh,PrPC TRFRET cf,LD9 tox
CC1(C)CC(=O)c2sc(NC(=O)/C=C/c3ccc([N+](=O)[O-])cc3)nc2C1,x,x,-13.0,x,x,x,x
CCCCC(=O)NC(c1ccc(N(C)C)cc1)c1ccc2cccnc2c1O (stereo unspecified),i,27.4*,20.0,41.7,1.9,24.7*,16.2*
CCCCNc1c(-c2ccc(OC)c(SC3CCCCC3)c2)nc2ccc(C)cn12,1.5,38.4*!,-3.1,-11.5,-1.3,50.1*,53.3*
COc1ccc(C(=O)NNC(=O)CSc2nc(C(C)C)nc3ccccc23)cc1,-0.4,80.5*,-16.2,-15.3,-4.2,101.1*,-16.6
Cc1cc2ccccc2n1CCNC(=O)C1CC1,-0.2,28.4*,-3.1,-10.1,0.6,7.2,-1.9
COc1cccc(N2CC(O)=C(c3nc4ccccc4s3)C2=N)c1,i,91.7*,4.3,-42.8,0.6,88.1*,7.8
Cn1nc2c(cc1=O)CC(C(=O)NC1CCCc3ccccc31)CC2 (stereo unspecified),x,x,-3.0,x,x,x,x
CCc1cc2c(=O)c(-c3ccc4c(c3)OCCO4)c(C)oc2cc1OS(C)(=O)=O,3.8,30.9*,-6.5,-22.9,-4.6,40.2*,4.9
BrC(=C\c1ccccc1)/C=N/n1cnnc1,-0.3,34.4*,i,-16.7,-2.7,3.8,37.3*
O=S(=O)(NCCOc1ccc(F)cc1)c1ccccc1C(F)(F)F,x,x,-4.0,x,x,x,x
Cc1nc(-c2cccs2)sc1C(=O)N1CCN(c2cc(-n3cncn3)ncn2)CC1,x,x,2.0,x,x,x,x
COc1ccc2c(C)cc(SCc3c(C)noc3C)nc2c1,1.5,66.8*,-34.8,-28.5,-0.5,87.9*,-5.0
NC(=O)COC(=O)c1ccc2noc(-c3ccccc3)c2c1,-0.1,36.8*,-8.9,-23.2,-1.0,30.4*,-8.2
CC1(Cc2ccc(OC(F)(F)F)cc2)C(=O)Nc2ccc(S(=O)(=O)NC3CCCCC3)cc21 (stereo unspecified),-3.0,35.6*,x,x,-5.9,30.4*,10.8*
Cc1cc(NC(=O)Cn2cnc3c(nnn3-c3ccc(C)c(C)c3)c2=O)no1,x,x,-7.0,x,x,x,x
Cc1cc2ccccc2n1CCNC(=O)c1cccs1,-0.2,32.7*,17.0,-8.3,0.1,25.2*,-4.6
COc1cc(OC)c2c(-c3ccccc3)cc(=O)oc2c1C(CCN1CCCCC1)c1ccc2c(c1)OCO2 (stereo unspecified),-0.7,-13.6,25.1,0.4,-4.5,x,x
O=C(CS(=O)(=O)c1ccccc1)Nc1ccc(Cl)cn1,0.0,-2.6,7.9,-20.6,-1.0,x,x
O=C(Nc1nnc(-c2cc(Cl)ccc2Cl)o1)c1cc(-c2ccccc2)nc2ccccc12,x,x,-22.0,x,x,x,x
CC(C)(C)OC(=O)N1CCC(c2cc(-c3cccs3)n[nH]2)CC1,i,10.3,-4.0,-20.4,-4.8,x,x
CCc1c(C(=O)O)[nH]c2ccc(Br)cc12,-0.8,76.1*,5.8,-11.5,-0.3,87.6*,0.6
COc1cc(NC(=O)C2CCN(c3ccc(-c4ccco4)nn3)CC2)ncn1,x,x,2.0,x,x,x,x
c1ccc(-n2nnnc2N2CCN(c3ccccn3)CC2)cc1,x,x,6.0,x,x,x,x
Cc1ccccc1CS(=O)(=O)c1ncc(Cl)c(C(=O)Nc2ccc(F)cc2)n1,0.0,7.8,-6.0,14.5,-3.2,x,x
O=S(=O)(Cc1ccc(C(F)(F)F)cc1)NCC1(c2cccs2)CC1,x,x,-20.0,x,x,x,x
SMILES,BH1578 lux ind,PrPC TRFRET,SSB-PriA inh,PrP 5UTR inh,FadD28 FP inh,PrPC TRFRET cf,LD9 tox
O=C(c1nc2ccccc2s1)N1CCN(CC(F)(F)F)CC1,x,x,-5.0,x,x,x,x
COC(=O)[C@H]1[C@@H](O)[C@@]2(O)c3c(OC)cc(OC)cc3O[C@@]2(c2ccc(OC)cc2)[C@@H]1c1ccc(F)cc1,x,83.1*,x,x,x,90.9*,20.2*
Cn1ccc(C(=O)Nc2nnc(-c3ccco3)o2)n1,x,x,17.0,x,x,x,x
NC(Cc1ccc(Cl)cc1)c1csc(Nc2ncccn2)n1 (stereo unspecified),-0.2,51.5*,x,x,-5.3,59.6*,13.5*
CC(/C=C1\SC(=S)N(CCCC(=O)Nc2cc(C)on2)C1=O)=C\c1ccccc1,x,x,-11.0,x,x,x,x
Cc1cc(Cl)ccc1OCC(=O)NNC(=O)C1CSC2(C)CCC(=O)N12 (stereo unspecified),i,2.0,-15.1,-26.3,-4.5,x,x
Cc1cc(C)c(C)c(OCc2nc(-c3cccnc3)no2)c1,i,0.6,-18.1,-15.4,-1.8,x,x
CC(C)[C@@H]1Cc2[nH]c(=S)[nH]c(=O)c2[C@H](C)O1,x,2.4,x,x,x,x,x
O=C(NC(Nc1nc2ccc([N+](=O)[O-])cc2s1)(C(F)(F)F)C(F)(F)F)c1ccccc1Cl,-0.3,66.7*,9.4,50.2,0.1,66.2*,63.2*
Cc1ccc(NC(=O)c2cc(S(=O)(=O)N(C)C)ccc2N2CCCC2)cc1F,-3.6,62.8*,-1.3,-14.9,-11.3,54.5*,-5.6
S=c1nc(Cc2ccc(Cl)cc2)[nH]c2ccccc12,-0.2,29.2*,-11.3,-15.9,-1.7,59.8*,-2.9
O=C(CSc1nnc(-c2ccccn2)n1Cc1ccco1)Nc1ccccc1F,x,x,37.7,x,x,x,x
O=C(NCc1ccccc1Cl)C(=O)Nc1ccon1,x,x,-5.0,x,x,x,x
C=C1C(=O)OC2CC1C(OC(C)=O)CC(C)=CCCC(C)=CCCC2(C)O (stereo unspecified),-0.3,28.7*,x,x,-1.1,33.0*,42.9*
O=[N+]([O-])c1c(Nc2cccc(O)c2)cc(Cl)c2nonc12,-1.3,84.6*,3.0,-27.5,0.2,92.3*,98.5*
O=C(O)C1CCCN(c2cc(-n3ccc4ccccc43)ncn2)C1 (stereo unspecified),x,x,-7.0,x,x,x,x
COc1ccc(-c2cc3c(=O)n(CC(=O)N4CCCCC4)ncn3n2)cc1,-0.4,7.5,6.5,-16.2,0.9,x,x
CCCc1noc2c1C(=NO)CC(c1ccccc1)C2 (stereo unspecified),x,x,-14.3,x,x,x,x
Brc1ccc(-c2nn3c(-c4ccco4)nnc3s2)o1,i,61.8*,-13.9,-8.3,-1.9,75.7*,-3.3
COc1cccc(-c2cc3c(=O)n(-c4ccccc4)c(=S)[nH]c3s2)c1,5.6,30.6*,-10.1,-45.3,1.1,67.3*,-0.7
CC(C)c1nc(SCC(=O)N2CC(=O)Nc3ccccc32)c2ccccc2n1,-0.4,79.8*,-7.2,-5.2,-3.1,103.7*,-0.1
COc1ccc(-n2c(=S)[nH]c3sc(-c4ccccc4)cc3c2=O)c(OC)c1,i,3.1,-7.4,-3.5,-1.5,x,x
Nc1nonc1C(=O)NN=Cc1ccncc1,x,x,-7.9,x,x,x,x
CC1OC2CC(=O)OC2C2=C1C(=O)c1c(O)cccc1C2=O (stereo unspecified),-0.3,81.0*,x,x,-1.0,92.7*,98.8*
C=C1C(C)C2C(Cc3ccccc3)NC(=O)C23C(OC(C)=O)C=CC(C)(O)CC(C)CC=CC3C1O (stereo unspecified),-1.0,39.9*,-2.5,1.8,-1.0,32.0*,-0.1
Cc1cc(NC(=O)c2ccccc2[N+](=O)[O-])nc2c1c(=O)oc1ccccc12,x,x,0.0,x,x,x,x
CC(C)OC(=O)C1C2C=CC3(CN(C(C)c4ccc(Br)cc4)C(=O)C13)O2 (stereo unspecified),1.3,-3.1,-8.0,-8.1,0.2,x,x
C(/C=C/c1ccccc1)=Nn1cnnc1,x,x,-8.0,x,x,x,x
COc1cc2c(cc1O)CC1c3c(cc(O)c(OC)c3-2)CCN1C (stereo unspecified),-0.8,-1.4,33.1,-10.3,0.3,x,x
CCOc1ccc(C(=O)N/N=C/c2cccc3cccnc23)cc1,-0.4,24.9*,x,3.5,-4.0,23.7,4.2
